Source: PubChem BioAssay
Bcl-xL primary – inhibitors of human Bcl-xL, primary screen, biochemical, fluorescence polarization, HTS. Bcl-2-like protein 1 (Homo sapiens), Q07817. inhibition, % at 10.9 µM. 320,000 compounds, 0.7% hits. GST-Bcl-xL / FITC-Bim BH3 peptide fluorescence polarization;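 active = inhibition above the mean of all tested compounds plus 3 SD, cutoff set per campaign, cut at about 30% in these data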;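 note: 0% = DMSO wells and 100% = unlabeled Bim-BH3 peptide competitor; inhibitors lower millipolarization by displacing the labeled peptide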
IDE inh – human IDE inhibitors in live cells, primary screen, fluorescence polarization, HEK cells, FAbetaB substrate; Insulin-degrading enzyme (Homo sapiens), P14735; FAbetaB cleavage; inhibition, % at 5.59 µM; 320,000 compounds, 0.41% hits; AID 434962, 2010;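 active = percent inhibition above the average of all tested compounds plus 3 SD, set per screening campaign, cut at about 16% in these data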;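 note: IDE supplied by intact live HEK cells; FP after avidin binding of uncleaved biotin substrate so inhibition keeps polarization high; 0% = DMSO wells and 100% = 60 µM reference IDE inhibitor Ii1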
MCL1-BIM inh – inhibitors of MCL1 binding to BIM-BH3, primary screen, biochemical, fluorescence polarization; 320,000 compounds, 0.68% hits; AID 2057, 2009; GST-MCL1 / FITC-Bim-BH3 fluorescence polarization; Induced myeloid leukemia cell differentiation protein Mcl-1 (Homo sapiens), Q07820; inhibition, % at 10.9 µM;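 active = inhibition above the mean inhibition of all tested compounds plus 3 SD, set per campaign, cut at about 40% in these data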;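 note: 0% = DMSO wells and 100% = unlabeled Bim-BH3 peptide control; higher means more loss of mP so more displacement of Bim peptide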
GLD-1 TGE inh – GLD-1/TGE RNA complex disruptors, primary screen, biochemical, fluorescence polarization | Female germline-specific tumor suppressor gld-1 (Caenorhabditis elegans), Q17339 | purified GLD-1 + fluorescein TGE RNA | inhibition, % at 5.96 µM | 320,000 compounds, 0.44% hits | AID 2280, 2010;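 active = percent inhibition above a per-plate cutoff, the plate mean of test compounds plus 3 SD, cut at about 30% in these data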;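 note: 0% = DMSO wells with GLD-1 and probe and 100% = wells lacking GLD-1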
MEX-5 binding – MEX-5 zinc finger RNA-binding disruptors – biochemical, C. elegans, fluorescence polarization, MLPCN library, primary screen | MEX-5/FITC-TCR2 RNA binding; hits give low values | AID 1832, 2009 | Zinc finger protein mex-5 (Caenorhabditis elegans), Q9XUB2 | 300,000 compounds, 0.38% hits | activity score (negative = inhibition of binding), % at 10 µM;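 active = inhibition past about -25% in most replicates, and total fluorescence under double the plate's negative control median, limit read from the data; inconclusive = replicates evenly split on the limit, or fluorescence at least double controls; inactive = too little inhibition in most replicates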;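 note: 0% = DMSO and -100% = 5 µM competing unlabeled TCR2 RNA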
IDE act – human IDE activators in live cells, primary screen, fluorescence polarization, HEK cells, FAbeta-B substrate; FAbeta-B cleavage; 0% vehicle, 100% cell-free pure enzyme wells; 340,000 compounds, 0.073% hits; activation, % at 5.96 µM; AID 493087, 2011; Insulin-degrading enzyme (Homo sapiens), P14735;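 active = activation above the mean of all tested compounds plus 3 SD, set per screening campaign, cut at about 17% in these data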
IDE cell inh cf – human IDE inhibitors in live cells, confirmation, fluorescence polarization, HEK cells, FAbetaB substrate; shares compounds with IDE inh; FAbetaB cleavage; inhibition, % at 5.59 µM; 1,200 compounds, 51% hits; AID 435028, 2010;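 active = mean inhibition across triplicate wells above the cutoff set by the earlier primary insulin-degrading enzyme screen, cut at about 16% in these data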;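 note: 0% = DMSO wells and 100% = 60 µM reference IDE inhibitor Ii1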
HEK293 tox – cytotoxicity in HEK cells, cytotoxicity control for IDE inhibitor project, cell-based, luminescence; HEK293 cytotoxicity, ATP luminescence; 1,200 compounds, 28% hits; inhibition, % at 5.59 µM; AID 449730, 2010; shares compounds with IDE inh; in the data active = inhibition above about 22%;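 note: 0% = vehicle wells and 100% = reference cytotoxic drug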
Active calls of the source: *. The list is not random: actives were taken first. Their share in the collection is about 1.5%.

Results for O=C1CCC/C(=N/NC(=O)c2sc3ccccc3c2Cl)C1 ?
Bcl-xL primary: 2; IDE inh: 26*; MCL1-BIM inh: -32; GLD-1 TGE inh: 103*; MEX-5 binding: -27*; IDE act: -15; IDE cell inh cf: 27*; HEK293 tox: 2

Results for C#CCOCCOCCOCCNc1nc(N2CCN(C(=O)CCCCCCCCCCNC(=O)[C@@H](CCSC)n3cc(CCO)nn3)CC2)nc(N2CCN(C(=O)CCCCCCCCCCNC(=O)[C@H](CCC(=O)O)n3cc(CCCCCN)nn3)CC2)n1 ?
Bcl-xL primary: -9; IDE inh: 9; MCL1-BIM inh: -8; GLD-1 TGE inh: 0; IDE act: 4

What do the screens show for `COc1cc(/C=C2\SC(=S)N(NC(=O)c3ccccc3O)C2=O)ccc1O`?
Bcl-xL primary: 0; IDE inh: 120*; MCL1-BIM inh: -12; GLD-1 TGE inh: -25; MEX-5 binding: 27; IDE act: -114; IDE cell inh cf: 113*; HEK293 tox: 9

Results for CCN(c1ccc(OC)cc1)S(=O)(=O)c1nnc(NC(=O)c2ccc(C)cc2)s1 ?
Bcl-xL primary: -2; IDE inh: 2; MCL1-BIM inh: -11; GLD-1 TGE inh: 8; MEX-5 binding: 0; IDE act: 5

Results for O=C(CNCc1ccccc1)Nc1ccc(Oc2ccccc2)cc1 ?
Bcl-xL primary: 6; IDE inh: -4; MCL1-BIM inh: 1; GLD-1 TGE inh: -6; MEX-5 binding: 2

How did Cc1ccc(S(=O)(=O)Nc2ccc3oc(=O)sc3c2)c(C)c1 do in these assays?
Bcl-xL primary: 9; IDE inh: 18*; MCL1-BIM inh: 13; GLD-1 TGE inh: 11; MEX-5 binding: -1; IDE act: -3; IDE cell inh cf: 7; HEK293 tox: 4

What do the screens show for `O=C(NNC1=Nc2cccc3cccc1c23)c1ccccc1Br`?
Bcl-xL primary: -1; IDE inh: 16*; MCL1-BIM inh: -15; GLD-1 TGE inh: 6; MEX-5 binding: -3; IDE act: -9; IDE cell inh cf: 5; HEK293 tox: 19

How did O=C(O)CC12CC3CC(C1)CC(n1ncc(NCc4ccccc4Cl)c(Cl)c1=O)(C3)C2 do in these assays?
Bcl-xL primary: 1; IDE inh: 39*; MCL1-BIM inh: -8; GLD-1 TGE inh: 1; MEX-5 binding: 2; IDE act: -36; IDE cell inh cf: 20*; HEK293 tox: 9

Results for CCOC(=O)C1CCCN(C(=O)Cn2sc3nc(C)cc(C)c3c2=O)C1 (stereo not given) ?
Bcl-xL primary: 2; IDE inh: 19*; MCL1-BIM inh: 1; GLD-1 TGE inh: 4; MEX-5 binding: -5; IDE act: -61; IDE cell inh cf: 8; HEK293 tox: 66*

Results for CC(=O)Oc1ccc(C2OC(=O)c3ccccc3N2C(C)=O)cc1 (stereo not given) ?
Bcl-xL primary: 3; IDE inh: -7; MCL1-BIM inh: 0; GLD-1 TGE inh: 0; MEX-5 binding: 0; IDE act: 5

Results for COc1ccccc1CNC(=O)C(=O)NCCC1CCCCN1S(=O)(=O)c1ccc(C)cc1 (stereo not given) ?
Bcl-xL primary: 2; IDE inh: 8; MCL1-BIM inh: -1; GLD-1 TGE inh: 1; MEX-5 binding: -1; IDE act: 1

Results for CCOc1ccc(NC(=O)c2ccccn2)cc1 ?
Bcl-xL primary: 6; IDE inh: 17*; MCL1-BIM inh: -12; GLD-1 TGE inh: 17; MEX-5 binding: -6; IDE act: 2; IDE cell inh cf: 10; HEK293 tox: 27*

How did CCCCNC(=O)CN1C(=O)c2cccc(N)c2C1=O do in these assays?
MEX-5 binding: -9; IDE act: 7
